# Test results: publication PMC7862700, “An all-to-all approach to the identification of sequence-specific readers for epigenetic DNA modifications on cytosine”
# Experiments:
# Assay in all cases: DAPPL (digital affinity profiling via proximity ligation, sequencing); 10 mM Tris-HCl pH 7.5, 50 mM NaCl, 1 mM DTT, 4% glycerol, room temperature, 30 min; GST-TFs on glutathione beads, 16-mer random dsDNA library, 0.1% formaldehyde crosslink after washing; high values mean tight binding
# [1] = molecular target: T1, ELK1 (Homo sapiens, UniProt P19419 1-428); settings: protein: recombinant; tags: N-terminal GST; dsDNA, one strand shown
# T1 sequence: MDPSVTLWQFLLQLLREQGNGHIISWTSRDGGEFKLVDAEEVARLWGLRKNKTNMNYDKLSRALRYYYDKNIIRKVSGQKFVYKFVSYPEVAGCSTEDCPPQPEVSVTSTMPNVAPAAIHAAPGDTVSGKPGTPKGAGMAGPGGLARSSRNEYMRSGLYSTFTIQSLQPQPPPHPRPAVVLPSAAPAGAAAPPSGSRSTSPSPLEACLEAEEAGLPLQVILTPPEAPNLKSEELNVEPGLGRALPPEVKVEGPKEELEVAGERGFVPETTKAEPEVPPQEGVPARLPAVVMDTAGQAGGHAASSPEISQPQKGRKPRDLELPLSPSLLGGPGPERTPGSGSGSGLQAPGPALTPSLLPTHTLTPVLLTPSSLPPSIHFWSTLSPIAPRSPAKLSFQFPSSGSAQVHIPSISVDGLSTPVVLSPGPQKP
# Procedure, shortened: (§1)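 Sequencing on an Illumina NextSeq500 followed washing, crosslinking with 0.1% formaldehyde, proximity ligation (BsaI/T4 ligase, 1 h, 37 °C) and PCR amplification of pools that had been incubated for 30 min at room temperature with 200 nmole of a random double-stranded 16-mer DNA library in Tris/NaCl/DTT/glycerol buffer. Each pool held DNA-barcoded human transcription factors, expressed in yeast as GST fusions and captured on glutathione beads, plus a tag-only sample. Binding signal is a hexamer's read frequency for a factor divided by its frequency in the tag-only sample.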
# [2] = molecular target: T2, GABPA (Homo sapiens, UniProt Q06546 1-454); settings: protein: recombinant; tags: N-terminal GST; dsDNA, one strand shown
# T2 sequence: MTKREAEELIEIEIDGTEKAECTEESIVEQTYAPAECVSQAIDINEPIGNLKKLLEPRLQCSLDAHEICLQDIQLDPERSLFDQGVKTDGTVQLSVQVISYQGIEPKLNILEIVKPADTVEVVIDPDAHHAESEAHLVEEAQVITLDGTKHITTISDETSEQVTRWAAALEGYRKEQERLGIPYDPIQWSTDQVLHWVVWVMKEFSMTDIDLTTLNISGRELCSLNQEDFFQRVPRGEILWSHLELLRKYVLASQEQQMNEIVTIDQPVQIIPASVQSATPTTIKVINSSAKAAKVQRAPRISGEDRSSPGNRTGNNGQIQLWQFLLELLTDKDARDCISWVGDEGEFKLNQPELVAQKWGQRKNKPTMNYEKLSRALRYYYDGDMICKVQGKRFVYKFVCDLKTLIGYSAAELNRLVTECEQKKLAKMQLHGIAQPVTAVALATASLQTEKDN
# Procedure, shortened: as §1
# [3] = molecular target: ELF1 (Homo sapiens, UniProt P32519 1-619); settings: protein: recombinant; tags: N-terminal GST; dsDNA, one strand shown
# ELF1, sequence (P32519 whole entry): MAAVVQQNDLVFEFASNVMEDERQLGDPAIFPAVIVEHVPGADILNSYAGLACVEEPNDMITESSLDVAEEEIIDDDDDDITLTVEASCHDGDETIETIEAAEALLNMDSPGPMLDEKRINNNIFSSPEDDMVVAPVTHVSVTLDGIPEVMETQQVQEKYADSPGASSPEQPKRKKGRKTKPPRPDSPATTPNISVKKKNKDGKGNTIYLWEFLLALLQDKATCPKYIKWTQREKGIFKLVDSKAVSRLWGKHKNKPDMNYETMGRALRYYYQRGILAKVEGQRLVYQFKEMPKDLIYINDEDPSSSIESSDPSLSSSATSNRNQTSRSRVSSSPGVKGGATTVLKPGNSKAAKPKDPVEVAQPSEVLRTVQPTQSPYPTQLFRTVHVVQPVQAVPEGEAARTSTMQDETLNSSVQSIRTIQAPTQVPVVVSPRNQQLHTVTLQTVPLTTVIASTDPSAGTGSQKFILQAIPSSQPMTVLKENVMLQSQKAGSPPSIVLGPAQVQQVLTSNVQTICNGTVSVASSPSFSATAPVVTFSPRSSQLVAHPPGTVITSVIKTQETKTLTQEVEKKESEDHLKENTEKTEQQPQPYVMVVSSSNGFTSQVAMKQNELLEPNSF
# Procedure, shortened: as §1
# [4] = molecular target: HSF1 (Homo sapiens, UniProt Q00613 1-529); settings: protein: recombinant; tags: N-terminal GST; chain copies: 3; dsDNA, one strand shown
# HSF1, sequence (Q00613 whole entry): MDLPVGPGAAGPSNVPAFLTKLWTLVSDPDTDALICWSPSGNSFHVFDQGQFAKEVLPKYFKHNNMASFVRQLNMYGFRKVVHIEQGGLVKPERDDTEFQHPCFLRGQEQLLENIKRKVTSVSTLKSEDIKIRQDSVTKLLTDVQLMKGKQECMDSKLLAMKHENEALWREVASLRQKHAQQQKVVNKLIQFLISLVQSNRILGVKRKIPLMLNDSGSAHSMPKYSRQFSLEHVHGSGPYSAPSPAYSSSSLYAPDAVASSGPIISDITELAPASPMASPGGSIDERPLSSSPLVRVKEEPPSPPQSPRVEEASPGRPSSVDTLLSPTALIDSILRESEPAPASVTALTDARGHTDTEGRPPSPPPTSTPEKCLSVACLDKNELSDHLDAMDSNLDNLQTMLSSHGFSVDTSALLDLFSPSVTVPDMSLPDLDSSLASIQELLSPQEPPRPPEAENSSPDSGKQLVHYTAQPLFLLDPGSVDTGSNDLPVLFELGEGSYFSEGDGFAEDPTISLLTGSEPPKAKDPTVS
# Procedure, shortened: as §1
# [5] = molecular target: T3, ELK4 (Homo sapiens, UniProt P28324-2 1-405); settings: protein: recombinant; tags: N-terminal GST; dsDNA, one strand shown
# T3 sequence: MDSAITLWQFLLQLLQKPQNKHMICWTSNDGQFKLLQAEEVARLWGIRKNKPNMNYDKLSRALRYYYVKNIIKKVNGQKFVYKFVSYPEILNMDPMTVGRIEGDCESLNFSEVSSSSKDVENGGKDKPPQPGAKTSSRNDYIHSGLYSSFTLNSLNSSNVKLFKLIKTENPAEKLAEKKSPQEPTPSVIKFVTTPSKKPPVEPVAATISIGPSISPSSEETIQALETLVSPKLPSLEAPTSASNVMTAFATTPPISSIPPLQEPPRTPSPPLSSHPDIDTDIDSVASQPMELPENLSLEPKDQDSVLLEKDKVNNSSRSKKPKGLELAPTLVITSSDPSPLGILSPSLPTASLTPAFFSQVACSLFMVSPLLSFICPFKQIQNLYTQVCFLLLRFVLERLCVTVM
# Procedure, shortened: as §1
# [6] = molecular target: CRX (Homo sapiens, UniProt O43186 1-299); settings: protein: recombinant; tags: N-terminal GST; dsDNA, one strand shown
# CRX, sequence (O43186 whole entry): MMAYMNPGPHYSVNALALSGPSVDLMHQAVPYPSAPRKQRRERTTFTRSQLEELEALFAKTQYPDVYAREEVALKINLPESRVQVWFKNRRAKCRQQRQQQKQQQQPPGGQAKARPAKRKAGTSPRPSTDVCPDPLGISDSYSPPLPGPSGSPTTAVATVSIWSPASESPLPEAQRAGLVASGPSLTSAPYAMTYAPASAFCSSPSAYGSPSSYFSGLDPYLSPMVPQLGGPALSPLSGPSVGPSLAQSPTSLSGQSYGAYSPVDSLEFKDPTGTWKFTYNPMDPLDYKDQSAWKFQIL
# Procedure, shortened: as §1
# [7] = molecular target: ETV1 (Homo sapiens, UniProt P50549 1-477); settings: protein: recombinant; tags: N-terminal GST; dsDNA, one strand shown
# ETV1, sequence (P50549 whole entry): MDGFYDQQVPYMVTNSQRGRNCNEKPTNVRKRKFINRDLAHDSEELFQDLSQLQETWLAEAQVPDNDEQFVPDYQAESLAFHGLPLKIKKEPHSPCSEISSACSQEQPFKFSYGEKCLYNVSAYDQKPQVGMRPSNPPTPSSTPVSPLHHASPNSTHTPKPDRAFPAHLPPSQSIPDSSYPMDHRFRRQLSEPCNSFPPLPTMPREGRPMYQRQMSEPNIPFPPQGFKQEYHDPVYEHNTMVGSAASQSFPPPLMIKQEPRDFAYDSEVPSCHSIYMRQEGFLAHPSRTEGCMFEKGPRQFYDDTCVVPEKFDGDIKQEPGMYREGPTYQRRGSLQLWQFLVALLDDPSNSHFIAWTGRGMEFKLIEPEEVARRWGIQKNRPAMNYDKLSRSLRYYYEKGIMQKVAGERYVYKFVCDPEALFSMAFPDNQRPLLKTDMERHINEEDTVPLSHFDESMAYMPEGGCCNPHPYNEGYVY
# Procedure, shortened: as §1
# [8] = molecular target: T4, ETV3L (Homo sapiens, UniProt Q6ZN32 1-361); settings: protein: recombinant; tags: N-terminal GST; dsDNA, one strand shown
# T4 sequence: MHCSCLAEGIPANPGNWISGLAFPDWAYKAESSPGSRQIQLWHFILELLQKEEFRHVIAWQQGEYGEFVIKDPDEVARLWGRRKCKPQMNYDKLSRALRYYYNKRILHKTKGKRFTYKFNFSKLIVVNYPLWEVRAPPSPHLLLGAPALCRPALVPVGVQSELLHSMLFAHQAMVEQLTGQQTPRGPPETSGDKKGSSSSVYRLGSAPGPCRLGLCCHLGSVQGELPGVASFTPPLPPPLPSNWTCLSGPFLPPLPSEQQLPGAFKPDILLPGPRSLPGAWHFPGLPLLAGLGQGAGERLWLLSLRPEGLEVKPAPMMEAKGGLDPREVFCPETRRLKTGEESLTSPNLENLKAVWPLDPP
# Procedure, shortened: as §1
# [9] = molecular target: T5, SPDEF (Homo sapiens, UniProt O95238 1-335); settings: protein: recombinant; tags: N-terminal GST; dsDNA, one strand shown
# T5 sequence: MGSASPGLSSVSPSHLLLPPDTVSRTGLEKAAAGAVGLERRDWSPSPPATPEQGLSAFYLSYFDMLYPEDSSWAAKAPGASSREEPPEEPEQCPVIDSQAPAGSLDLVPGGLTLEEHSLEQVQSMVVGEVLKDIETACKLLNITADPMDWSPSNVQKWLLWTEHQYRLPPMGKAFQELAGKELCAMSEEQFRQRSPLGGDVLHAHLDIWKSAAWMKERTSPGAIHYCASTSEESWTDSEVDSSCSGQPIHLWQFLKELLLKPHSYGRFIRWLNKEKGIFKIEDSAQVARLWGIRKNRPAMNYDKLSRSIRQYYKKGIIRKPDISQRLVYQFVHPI
# Procedure, shortened: as §1
# [10] = molecular target: T6, ETV3 (Homo sapiens, UniProt P41162-2 1-143); settings: protein: recombinant; tags: N-terminal GST; dsDNA, one strand shown
# T6 sequence: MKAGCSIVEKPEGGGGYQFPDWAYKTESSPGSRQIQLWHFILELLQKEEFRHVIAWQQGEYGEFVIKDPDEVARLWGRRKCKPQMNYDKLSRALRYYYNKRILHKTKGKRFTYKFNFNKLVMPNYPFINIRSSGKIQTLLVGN
# Procedure, shortened: as §1
# [11] = molecular target: ETV6 (Homo sapiens, UniProt P41212 1-452); settings: protein: recombinant; tags: N-terminal GST; dsDNA, one strand shown
# ETV6, sequence (P41212 whole entry): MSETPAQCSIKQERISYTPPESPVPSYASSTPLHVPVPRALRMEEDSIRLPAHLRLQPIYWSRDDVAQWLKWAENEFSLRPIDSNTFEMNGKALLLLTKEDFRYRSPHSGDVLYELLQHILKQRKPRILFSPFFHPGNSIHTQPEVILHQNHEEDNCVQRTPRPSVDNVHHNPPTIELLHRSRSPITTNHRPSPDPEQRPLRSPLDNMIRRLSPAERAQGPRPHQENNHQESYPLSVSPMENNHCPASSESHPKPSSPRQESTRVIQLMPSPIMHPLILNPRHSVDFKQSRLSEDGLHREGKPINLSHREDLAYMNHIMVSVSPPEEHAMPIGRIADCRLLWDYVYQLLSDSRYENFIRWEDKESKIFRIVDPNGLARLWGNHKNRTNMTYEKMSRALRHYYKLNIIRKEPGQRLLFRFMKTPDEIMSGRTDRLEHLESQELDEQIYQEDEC
# Procedure, shortened: as §1
# [12] = molecular target: T7, EHF (Homo sapiens, UniProt Q9NZC4 1-300); settings: protein: recombinant; tags: N-terminal GST; dsDNA, one strand shown
# T7 sequence: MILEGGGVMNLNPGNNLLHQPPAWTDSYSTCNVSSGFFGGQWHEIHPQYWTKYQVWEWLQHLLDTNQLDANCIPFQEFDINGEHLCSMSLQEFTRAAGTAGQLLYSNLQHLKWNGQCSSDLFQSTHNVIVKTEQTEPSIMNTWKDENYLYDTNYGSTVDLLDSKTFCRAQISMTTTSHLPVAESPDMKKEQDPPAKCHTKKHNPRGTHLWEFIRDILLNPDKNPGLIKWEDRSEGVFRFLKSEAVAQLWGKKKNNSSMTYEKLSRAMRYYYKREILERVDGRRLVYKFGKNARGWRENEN
# Procedure, shortened: as §1
# [13] = molecular target: T8, ETV2 (Homo sapiens, UniProt O00321 1-342); settings: protein: recombinant; tags: N-terminal GST; dsDNA, one strand shown
# T8 sequence: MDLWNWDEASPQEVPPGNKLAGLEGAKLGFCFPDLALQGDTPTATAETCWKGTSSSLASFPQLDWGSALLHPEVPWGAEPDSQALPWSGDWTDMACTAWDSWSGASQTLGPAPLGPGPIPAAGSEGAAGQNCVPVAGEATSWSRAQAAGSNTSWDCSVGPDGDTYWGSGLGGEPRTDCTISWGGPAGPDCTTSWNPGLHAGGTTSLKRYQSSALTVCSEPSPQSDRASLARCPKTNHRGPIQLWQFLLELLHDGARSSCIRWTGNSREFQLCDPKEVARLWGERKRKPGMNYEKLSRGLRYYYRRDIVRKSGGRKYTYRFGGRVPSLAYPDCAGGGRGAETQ
# Procedure, shortened: as §1
# [14] = molecular target: T9, ERF (Homo sapiens, UniProt P50548 1-548); settings: protein: recombinant; tags: N-terminal GST; dsDNA, one strand shown
# T9 sequence: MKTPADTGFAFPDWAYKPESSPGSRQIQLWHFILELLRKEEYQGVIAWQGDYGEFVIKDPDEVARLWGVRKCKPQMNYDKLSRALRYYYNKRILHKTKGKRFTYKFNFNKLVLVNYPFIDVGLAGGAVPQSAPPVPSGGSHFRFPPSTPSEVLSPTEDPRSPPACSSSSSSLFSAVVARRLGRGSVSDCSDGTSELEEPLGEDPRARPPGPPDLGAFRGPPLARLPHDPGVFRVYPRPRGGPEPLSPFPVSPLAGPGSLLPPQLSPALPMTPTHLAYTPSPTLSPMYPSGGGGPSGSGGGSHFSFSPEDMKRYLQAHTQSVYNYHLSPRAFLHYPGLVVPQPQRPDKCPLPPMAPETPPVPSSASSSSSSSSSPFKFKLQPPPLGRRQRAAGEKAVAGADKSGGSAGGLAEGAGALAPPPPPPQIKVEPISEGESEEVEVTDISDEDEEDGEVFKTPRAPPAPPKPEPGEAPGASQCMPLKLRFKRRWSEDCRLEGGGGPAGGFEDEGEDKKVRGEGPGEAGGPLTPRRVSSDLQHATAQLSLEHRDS
# Procedure, shortened: as §1
Sequence,binding signal [1],binding signal [2],binding signal [3],binding signal [4],binding signal [5],binding signal [6],binding signal [7],binding signal [8],binding signal [9],binding signal [10],binding signal [11],binding signal [12],binding signal [13],binding signal [14]
GCGATC,"1.08 fold enrichment (6-mer frequency, TF over GST control)","1.01 fold enrichment (6-mer frequency, TF over GST control)","1.06 fold enrichment (6-mer frequency, TF over GST control)","1.02 fold enrichment (6-mer frequency, TF over GST control)","1.13 fold enrichment (6-mer frequency, TF over GST control)","1.03 fold enrichment (6-mer frequency, TF over GST control)","1.03 fold enrichment (6-mer frequency, TF over GST control)","1.03 fold enrichment (6-mer frequency, TF over GST control)","1.04 fold enrichment (6-mer frequency, TF over GST control)","1 fold enrichment (6-mer frequency, TF over GST control)","1 fold enrichment (6-mer frequency, TF over GST control)",–,–,–
CATTAG,–,–,"1.05 fold enrichment (6-mer frequency, TF over GST control)","1.07 fold enrichment (6-mer frequency, TF over GST control)","1.1 fold enrichment (6-mer frequency, TF over GST control)","1.26 fold enrichment (6-mer frequency, TF over GST control)",–,–,–,–,–,"1 fold enrichment (6-mer frequency, TF over GST control)","1.03 fold enrichment (6-mer frequency, TF over GST control)","1.01 fold enrichment (6-mer frequency, TF over GST control)"
